The text below walks through data of PubChem BioAssay.

Experiment [1] can be described thus: optical density shifts of acrAB sulA E. coli – strain DRC41, OD650, 48 h, E. coli filamentation inducer project, primary screen (AID 1152).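 Also: E. coli MC1000 strain DRC41 lacking acrAB efflux pump and sulA.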 As to conditions: higher = more signal, called active from +8 up or from −8 down.
A short description of experiment [2]: probe aLefty1 binding on compound microarray – biochemical, small-molecule microarray, 635/667 nm fluorescence, primary screen (AID 1153).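 Also: score merges spot fluorescence with signal-to-noise ratio from the scanned slide images.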 Particulars: higher = more signal.
Experiment [3] can be described thus: plasmodial surface anion channel blockers, osmotic lysis – cell-based, P. falciparum Indochina, OD700, 1 h, primary screen (AID 1154). As to conditions: P. falciparum Indochina infected RBC osmotic lysis, higher = more signal, called active from +8 up or from −8 down.
Experiment [4] is described as follows: plasmodial surface anion channel blockers, osmotic lysis – cell-based, P. falciparum Indochina, OD700, 2 h, primary screen (AID 1155).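 Also: lysis reports solute entry through the parasite surface anion channel PSAC.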 Particulars: P. falciparum Indochina infected erythrocytes, higher = more signal, called active from +8 up or from −8 down.
The nature of experiment [5]: changes in parasitized red cell lysis, either direction – P. falciparum Indochina, OD700, 3 h, PSAC antagonist project, primary screen (AID 1156). As to conditions: P. falciparum-infected erythrocytes, osmotic lysis, higher = more signal, called active from +8 up or from −8 down.
Experiment [6] is described as follows: plasmodial surface anion channel blockers, osmotic lysis – cell-based, P. falciparum Indochina, OD700, 18 h, primary screen (AID 1157). As to conditions: P. falciparum Indochina infected erythrocytes, osmotic lysis OD700, 18 h; higher = more signal, called active from +8 up or from −8 down.
A short description of experiment [7]: S6 kinase pathway phospho-S6 level changes – cell-based, A549, cytoblot, luminescence, serum-stimulated, primary screen (AID 1158).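 Also: serum-stimulated A549 lung adenocarcinoma cells; signal is phosphorylated S6 detected by cytoblot immunostaining with HRP secondary.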 As to conditions: 5 h, higher = more signal.
Experiment [8] has as its target NADPH oxidase 2 (Homo sapiens) (UniProt P04839). Put plainly: compounds shifting NOX2 Amplex Red fluorescence – cell-based, HEK293-NOX2, PMA-stimulated, NOX inhibitor project, primary screen (AID 1159). Also: test concentration not given here. Particulars: 45 min, higher = more signal, called active from +8 up or from −8 down.
Experiment [9] has as its target NADPH oxidase 4 (Homo sapiens) (UniProt Q9NPH5). In words: compounds shifting NOX4 Amplex Red fluorescence – cell-based, HEK293-NOX4, tetracycline-induced, NOX inhibitor project, primary screen (AID 1160). As to conditions: HEK293-NOX4, Amplex Red H2O2 fluorescence, 45 min; higher = more signal, called active from +8 up or from −8 down.
In experiment [10] the target is NADPH oxidase 5 (Homo sapiens) (UniProt Q96PH1). Put plainly: compounds shifting NOX5 Amplex Red fluorescence – cell-based, HEK293-NOX5, NOX inhibitor project, primary screen (AID 1161). As to conditions: HEK293-NOX5, ionomycin, 45 min, higher = more signal.
NADPH oxidase 5 (Homo sapiens), sequence (Q96PH1 whole entry, looked up): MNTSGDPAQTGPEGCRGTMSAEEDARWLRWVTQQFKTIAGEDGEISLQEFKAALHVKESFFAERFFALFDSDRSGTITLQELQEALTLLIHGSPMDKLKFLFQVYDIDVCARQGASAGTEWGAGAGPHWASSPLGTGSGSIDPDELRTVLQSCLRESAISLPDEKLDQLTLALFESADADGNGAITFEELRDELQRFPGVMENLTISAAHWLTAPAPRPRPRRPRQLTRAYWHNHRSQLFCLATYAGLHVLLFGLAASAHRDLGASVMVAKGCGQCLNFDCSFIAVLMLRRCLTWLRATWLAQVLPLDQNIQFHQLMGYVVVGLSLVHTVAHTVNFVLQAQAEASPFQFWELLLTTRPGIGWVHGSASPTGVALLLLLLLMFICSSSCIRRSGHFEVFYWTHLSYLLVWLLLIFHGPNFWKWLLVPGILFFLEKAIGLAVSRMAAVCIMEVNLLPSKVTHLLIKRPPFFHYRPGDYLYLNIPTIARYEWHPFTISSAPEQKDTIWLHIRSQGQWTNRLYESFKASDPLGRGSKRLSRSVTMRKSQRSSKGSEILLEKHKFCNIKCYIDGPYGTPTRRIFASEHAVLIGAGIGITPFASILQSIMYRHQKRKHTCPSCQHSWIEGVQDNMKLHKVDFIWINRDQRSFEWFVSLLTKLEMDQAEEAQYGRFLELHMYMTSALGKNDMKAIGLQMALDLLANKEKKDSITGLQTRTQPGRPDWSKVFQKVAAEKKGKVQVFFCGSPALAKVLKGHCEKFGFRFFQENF
Experiment [11] is described as follows: compound effects on lung adenocarcinoma cell viability – A549, calcein-AM fluorescence, 48 h, basal, profiling panel (AID 1162). Also: test concentration not given here. As to conditions: higher = more signal.
The nature of experiment [12]: compound effects on differentiated 3T3-L1 adipocyte viability – cell-based, 3T3-L1 adipocytes, calcein-AM fluorescence, 48 h, basal, profiling panel (AID 1163). Also: test concentration not given here. As to conditions: 3T3-L1 adipocytes viability, higher = more signal.
Experiment [13] is described as follows: compound effects on hepatocellular carcinoma cell viability – HepG2, calcein-AM fluorescence, 48 h, basal, profiling panel (AID 1164). Also: test concentration not given here. Particulars: higher = more signal.
Experiment [14] in a line: compound effects on multiple myeloma cell viability – MM1S, calcein-AM fluorescence, 48 h, basal, profiling panel (AID 1165).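 Also: viability of MM1S multiple myeloma cells under basal unstimulated conditions; test concentration not given here.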 Particulars: higher = more signal.
Experiment [15] is described as follows: calcein-AM signal in unstimulated myeloma cells – cell-based, calcein-AM fluorescence, 48 h, PK04 Diversity Set, profiling panel (AID 1166).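 Also: cells grown under basal conditions without added stimulus; test concentration not given here.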 As to conditions: RPMI8226 myeloma viability, higher = more signal.
The nature of experiment [16]: JC-1 mitochondrial signal, unstimulated HepG2 cells – cell-based, JC-1 fluorescence, 24 h, 100 nL compound, profiling panel (AID 1167). Also: test concentration not given here. As to conditions: HepG2 mitochondrial potential, higher = more signal.
Experiment [17] can be described thus: JC-1 mitochondrial signal, unstimulated adipocytes – cell-based, JC-1 fluorescence, 3T3-L1 adipocytes, 24 h, 100 nL compound, profiling panel (AID 1168). Also: test concentration not given here. As to conditions: JC-1 mitochondrial fluorescence, higher = more signal, called active from +8 up or from −8 down.
A short description of experiment [18]: JC-1 mitochondrial signal, unstimulated myeloma cells – cell-based, JC-1 fluorescence, RPMI8226, 24 h, 100 nL compound, profiling panel (AID 1169). Also: test concentration not given here. Particulars: JC-1 mitochondrial potential fluorescence, higher = more signal.
Experiment [19] in a line: JC-1 mitochondrial signal, unstimulated MM1S myeloma – cell-based, JC-1 fluorescence, 24 h, 100 nL compound, profiling panel (AID 1170). Also: test concentration not given here. As to conditions: MM1S mitochondrial potential, higher = more signal.
Experiment [20] in a line: resazurin metabolic signal in A549 cells – cell-based, resazurin fluorescence, 24 h, PK04 Diversity Set, profiling panel (AID 1171). Also: test concentration not given here. As to conditions: A549 viability, higher = more signal, called active from +8 up or from −8 down.

Active and inactive are the calls of the source.

NADPH oxidase 2 (Homo sapiens), sequence (P04839 whole entry, looked up): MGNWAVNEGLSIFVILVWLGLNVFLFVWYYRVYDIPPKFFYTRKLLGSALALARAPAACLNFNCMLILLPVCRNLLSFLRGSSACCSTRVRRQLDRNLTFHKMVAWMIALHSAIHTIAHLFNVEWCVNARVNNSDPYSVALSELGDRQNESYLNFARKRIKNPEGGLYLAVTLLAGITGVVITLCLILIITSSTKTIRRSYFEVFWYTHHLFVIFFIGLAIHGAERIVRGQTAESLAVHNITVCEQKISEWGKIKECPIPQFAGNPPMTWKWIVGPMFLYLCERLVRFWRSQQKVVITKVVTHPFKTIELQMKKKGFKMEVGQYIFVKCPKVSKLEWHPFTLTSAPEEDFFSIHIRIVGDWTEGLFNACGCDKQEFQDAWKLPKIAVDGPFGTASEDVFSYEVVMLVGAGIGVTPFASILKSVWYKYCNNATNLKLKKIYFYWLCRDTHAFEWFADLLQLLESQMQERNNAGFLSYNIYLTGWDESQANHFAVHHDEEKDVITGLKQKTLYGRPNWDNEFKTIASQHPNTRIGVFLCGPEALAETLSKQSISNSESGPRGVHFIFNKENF
NADPH oxidase 4 (Homo sapiens), sequence (Q9NPH5 whole entry, looked up): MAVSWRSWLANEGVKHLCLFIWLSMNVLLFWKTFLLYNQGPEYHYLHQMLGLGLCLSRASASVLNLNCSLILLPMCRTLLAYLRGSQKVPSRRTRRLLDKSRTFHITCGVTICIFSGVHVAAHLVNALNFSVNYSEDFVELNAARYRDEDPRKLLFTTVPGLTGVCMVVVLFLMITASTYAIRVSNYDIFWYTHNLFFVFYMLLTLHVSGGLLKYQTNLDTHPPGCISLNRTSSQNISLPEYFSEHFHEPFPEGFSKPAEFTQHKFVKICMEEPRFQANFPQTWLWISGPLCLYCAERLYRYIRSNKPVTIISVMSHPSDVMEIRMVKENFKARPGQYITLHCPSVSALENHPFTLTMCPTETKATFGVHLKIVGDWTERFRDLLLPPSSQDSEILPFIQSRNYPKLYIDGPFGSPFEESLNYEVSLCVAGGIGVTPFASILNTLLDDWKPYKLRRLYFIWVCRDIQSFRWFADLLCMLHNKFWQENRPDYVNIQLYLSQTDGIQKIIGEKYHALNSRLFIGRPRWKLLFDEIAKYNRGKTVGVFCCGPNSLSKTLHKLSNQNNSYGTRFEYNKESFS

With `[N-]=[N+]=Nc1ccccc1[C@H]1OC(c2ccc(OCCCO)cc2)=N[C@@]1(Cc1ccccc1)C(=O)N1CCOCC1`, the z-score in experiment [1] was -0.388 (inactive); in [3], 30.8 (active); in [4], 30.6 (active); in [5] it was 2.96 (inactive); in experiment [6], 9.58 (active); in experiment [7] it was -0.0055. The z-score in experiment [8] is -1.29 (inactive); in [9], 1.27 (inactive); in [10], 1.13; in experiment [11], -1.59; in experiment [12], 0.539; in experiment [13], -1.12. For the same compound, the z-score in experiment [14] was -2.4; in experiment [15], -3.94; in experiment [16], -0.273; in [17], 0.598 (inactive); in [18], -1.09; in experiment [19] it was -2.67. The z-score in experiment [20] is -2.74 (inactive). In experiment [2], this compound showed a composite z-score of 0.342.
For `COC(=O)[C@@]1(Cc2ccc(F)cc2)[C@H]2c3cc(C(=O)N(C)C)n(Cc4ccc(C)o4)c3C[C@H]2CN1C(=O)c1ccccc1`, the z-score in [1] is -0.92 (inactive); in experiment [3] it was 5.03 (inactive); in experiment [4], 1.73 (inactive); in [5], 0.951 (inactive); in experiment [6], 1.3 (inactive); in experiment [7], -0.239. Moreover, the z-score in experiment [8] was 0.455 (inactive); in [9] it was 0.056 (inactive); in experiment [10], 0.604; in experiment [11], 0.0895; in experiment [12], -0.333; in experiment [13], 0.625. Also, the z-score in experiment [14] was -1.58; in experiment [15] it was -2.03; in experiment [16], 0.0211; in experiment [17] it was -1.72 (inactive); in [18] it was -0.847; in experiment [19] it was -0.209. The z-score in [20] was 0.501 (inactive). In [2], the composite z-score came out at 2.34.
On to `CC1CC/C=C\[C@H]2OC34C=CCN(Cn5nnc6ccccc65)C(=O)[C@H]3N(CCCCCO)C(=O)[C@@H]4C2C(=O)O1` (stereo not given in full), for which the z-score is 0.996 (inactive) in experiment [1]; 0.586 (inactive) in experiment [3]; 0.253 (inactive) in [4]; 0.193 (inactive) in experiment [5]; 0.626 (inactive) in [6]; 0.0478 in experiment [7]. Further, the z-score in experiment [8] was 0.664 (inactive); in experiment [9] it was 0.341 (inactive); in [10], 1.68; in experiment [11], -0.306; in experiment [12] it was 0.393; in experiment [13], -0.841. For the same compound, the z-score in [14] is 1.4; in [15], -0.0074; in experiment [16] it was 0.944; in experiment [17] it was 0.516 (inactive); in experiment [18], 0.727; in experiment [19] it was -0.124. Also, the z-score in experiment [20] is 0.411 (inactive). Further, the composite z-score in experiment [2] was -0.624.
In the case of `CC(C)OC(=O)C=C1C[C@@H](c2cccc(Cl)c2)O[C@@H](c2cccc(Cl)c2)O1`, the z-score is -0.411 (inactive) in experiment [1]; 0.915 (inactive) in experiment [3]; 0.584 (inactive) in experiment [4]; -0.159 (inactive) in [5]; 0.61 (inactive) in experiment [6]; -0.0581 in [7]. The z-score was 0.215 (inactive) in experiment [8]; -0.914 (inactive) in [9]; -0.0406 in experiment [10]; -1.2 in [11]; -0.0201 in experiment [12]; -0.822 in experiment [13]. Further, the z-score in experiment [14] was -1.97; in experiment [15], -0.66; in experiment [16], -0.46; in experiment [17], 0.843 (inactive); in experiment [18], 0.0432; in [19], -1.51. Also, in experiment [20], the z-score was 0.146 (inactive). Also, in [2], the composite z-score is 0.165.
For `COCCOC(=O)N1C(=O)[C@@]2(c3ccccc31)[C@H](C(=O)N1CCc3cc(OC)c(OC)cc3C1)[C@H]1C(=O)O[C@H](c3ccccc3)[C@H](c3ccccc3)N1[C@@H]2c1ccc(O)cc1`, the z-score in experiment [1] is 3.04 (inactive); in experiment [3], 0.927 (inactive); in experiment [4] it was -0.751 (inactive); in experiment [5], -0.965 (inactive); in experiment [6] it was -1.93 (inactive); in experiment [7] it was 2.38. The z-score in [8] was 0.571 (inactive); in [9], 0.549 (inactive); in experiment [10] it was 1.2; in [11], 2.4; in experiment [12], 1.1; in experiment [13], 1.76. Also, the z-score in [14] is 0.275; in experiment [15], 0.0454; in experiment [16], 0.218; in [17] it was 0.743 (inactive); in experiment [18], -0.69; in experiment [19], 0.0766. Further, the z-score in experiment [20] was -0.223 (inactive). This compound also registered a composite z-score in experiment [2] of -0.0186.
As to `C=C(CCCC)/C(=C/C[C@H](OC(=O)c1ccncc1)c1ccc(OCCO)cc1)c1cc(C(=O)OC)ccc1OC`, the z-score was 0.695 (inactive) in experiment [1]; 20.9 (active) in experiment [3]; 1.88 (inactive) in [4]; 2.24 (inactive) in experiment [5]; -0.722 (inactive) in [6]; 0.769 in experiment [7]. Also, the z-score was -1.96 (inactive) in [8]; -1.3 (inactive) in experiment [9]; -2.54 in [10]; -0.154 in experiment [11]; 1.55 in experiment [12]; -0.754 in [13]. The z-score in [14] was -1.47; in experiment [15], -2.56; in [16], 1.22; in experiment [17], 0.0667 (inactive); in [18], -0.281; in [19], -0.93. For the same compound, the z-score in experiment [20] was 0.54 (inactive). Also, in experiment [2], the composite z-score is -0.103.
Regarding `COCCOC(=O)N1C(=O)[C@@]2(c3cc(C#Cc4ccc(OC)cc4)ccc31)[C@H](c1ccc(O)cc1)N1[C@H](c3ccccc3)[C@H](c3ccccc3)OC(=O)[C@H]1[C@@H]2C(=O)Nc1nc2ccccc2s1`, the z-score in experiment [1] is -1.12 (inactive); in [3], 1.41 (inactive); in experiment [4], 0.616 (inactive); in experiment [5] it was -1.14 (inactive); in experiment [6] it was 1.01 (inactive); in experiment [7], 0.263. The z-score in experiment [8] was 1.95 (inactive); in [9] it was 0.183 (inactive); in [10] it was -0.164; in experiment [11], -0.738; in experiment [12], 0.967; in experiment [13], 0.0165. For the same compound, the z-score in experiment [14] is -1.55; in [15], -1.6; in experiment [16], -2.51; in experiment [17], -0.0239 (inactive); in [18], -0.71; in [19], -1.34. Further, the z-score in experiment [20] is -0.838 (inactive). The same compound returned a composite z-score in experiment [2] of 0.269.
Regarding `CCOC(=O)C1=CC[C@H]2C(=O)N(c3ccccc3)C(=O)[C@@H]12`, the z-score in experiment [1] is -1.58 (inactive); in experiment [3], 0.399 (inactive); in experiment [4] it was 0.772 (inactive); in experiment [5], 0.692 (inactive); in experiment [6] it was 0.339 (inactive); in [7], -0.743. Also, the z-score in experiment [8] is -0.234 (inactive); in [9], -2.03 (inactive); in [10], -2.36; in experiment [11] it was -0.538; in experiment [12], -0.405; in experiment [13] it was 0.229. The z-score in experiment [14] is -0.472; in experiment [15], 0.217; in [16] it was -1.8; in [17] it was -1.28 (inactive); in [18], -0.00668; in [19] it was 0.371. For the same compound, the z-score in [20] was 0.396 (inactive). Further, the composite z-score in [2] worked out at 0.0027.
